Screening results from PubChem.
Most compounds without a hit are left out; they make up all but 7.3% or so of the library.
SMN2 splice enh: increases expression of the SMN2 splice variant; HEK293 SMN2-luciferase splicing reporter, luminescence, 30-36 h; Potency, µM (titrated, usually from 46.1 µM), most hits filed as activators; 210,000 compounds, 2.8% hits; further: nearly all actives have a fitted effect of over 55% in size
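HEK293 cells carry an SMN2 […]–luciferase reporter in which exon 7 inclusion puts luciferase in frame. Cells were plated 10-12 h before compound addition, then incubated 30-36 h at 37C. ONE-Glo luminescence was read; sodium butyrate at 4.5 mM final served as control.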
NPC1 prom act: activators of NPC1 promoter; 320,000 compounds, 2.4% hits; Potency, µM (highest dose often 9.22 µM), usual class: activators; Huh7 NPC1 promoter luciferase reporter, 24 h; AID 485313; further: nearly all actives have a fitted effect of over 60% in size
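Huh7 reporter cells (NPC1 promoter driving luciferase) are dosed with compound for 24 h at 37 °C, 5% CO2; luciferase detection reagent is then added and luminescence measured after 10 min at ambient temperature.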
ELG1 genotox: induces genotoxicity in HEK293T cells with luciferase-tagged ELG1; HEK293T ELG1-luciferase reporter, luminescence, 16 h; Potency, µM (highest dose often 46 µM), most hits filed as activators; 330,000 compounds, 1.3% hits; further: nearly all actives have a fitted effect of over 60% in size
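Step 1: seed 2,000 HEK293T ELG1-luciferase cells per well. Step 2: add compound or DMSO, incubate 16 hr at 37 °C. Step 3: ONE-Glo, 30 min at room temperature, read luminescence.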
FLuc counter: firefly luciferase modulation, counter-screen for miR-21 project; purified FLuc, Km substrates, luminescence inhibition; Potency, µM (titrated, usually from 57.5 µM), actives largely listed as inhibitors; 360,000 compounds, 6.9% hits; AID 588342; further: nearly all actives have a fitted effect of over 55% in size
Target sequence (P08659 whole entry, looked up): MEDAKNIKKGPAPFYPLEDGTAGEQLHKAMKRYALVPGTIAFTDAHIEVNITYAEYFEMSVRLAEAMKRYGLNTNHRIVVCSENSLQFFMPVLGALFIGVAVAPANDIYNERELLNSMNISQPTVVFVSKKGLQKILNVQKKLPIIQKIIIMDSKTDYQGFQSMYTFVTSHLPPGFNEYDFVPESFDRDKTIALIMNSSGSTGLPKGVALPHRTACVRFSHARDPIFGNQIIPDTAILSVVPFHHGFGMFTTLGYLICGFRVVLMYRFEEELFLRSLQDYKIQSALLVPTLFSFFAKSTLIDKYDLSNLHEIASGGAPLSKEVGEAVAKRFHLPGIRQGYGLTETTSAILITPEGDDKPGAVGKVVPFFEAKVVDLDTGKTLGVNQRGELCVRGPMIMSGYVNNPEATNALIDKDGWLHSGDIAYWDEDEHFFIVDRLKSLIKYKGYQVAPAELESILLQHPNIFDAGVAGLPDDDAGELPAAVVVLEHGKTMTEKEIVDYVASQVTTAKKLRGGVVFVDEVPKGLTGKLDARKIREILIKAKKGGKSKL
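Purified P. pyralis luciferase (10nM final) with 10uM D-luciferin and 10uM ATP (Km levels) in 50mM Tris acetate pH 7.5, 10mM Mg acetate, 0.01% Tween-20, 0.05% BSA; qHTS 6-point titration, ~60 µM downward; luminescence read.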
Rab9 promoter act: Rab9 promoter activation; Huh7 Rab9 promoter-luciferase reporter, luminescence, 24 h; 320,000 compounds, 2.8% hits; AID 485297; Potency, µM (titrated, usually from 9.22 µM), actives largely listed as activators; further: nearly all actives have a fitted effect of over 60% in size
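Using Huh7 cells stably transfected with Rab9 promoter–luciferase, compounds were incubated 24 h at 37 °C, 5% CO2; luciferase luminescence was read 10 min after reagent addition.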
KinaseGlo FLuc: counter-screen: inhibitors of Kinase-Glo firefly luciferase. Kinase-Glo luciferase, ATP luminescence, 8 min. 200,000 compounds, 0.28% hits. Potency, µM (doses to about 38.3 µM), most hits filed as inhibitors. Q27757; further: nearly all actives have a fitted effect of over 60% in size
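Inhibition of Kinase-Glo luciferase light generation was assessed at 10 uM ATP in pH 7.2 imidazole buffer, with luminescence measured after eight minutes at ambient temperature.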
Hits are given with their value; i = inactive; ? = inconclusive; nt = no result shown; [ ] = another dose, or the depositor's remark. The call rests on the fitted dose curve; in most records, active means well fitted curve in the direction sought with a large enough effect; inconclusive means small, poorly fitted or top-dose-only effect, or another doubt; inactive means no such curve, though single readings can be large; an effect the other way counts as inactive or inconclusive.

SMILES | SMN2 splice enh | NPC1 prom act | ELG1 genotox | FLuc counter | Rab9 promoter act | KinaseGlo FLuc
CCC1(CC)Nc2ccccc2C(=O)N1c1ccc(NC(C)=O)cc1 | i | i | ? | i | ? | i
Cc1ccc(-n2ncc3c(SCC(N)=O)ncnc32)cc1C | nt | 4µM | ? | 5.4µM | 3.2µM | nt
CCn1c(/N=C/c2c[nH]c3ccccc23)nc2ccccc21 | nt | i | i | 0.54µM | i | nt
COc1ccc(NC(=O)c2cnc3cc(C)ccn3c2=O)c(OC)c1 | i | nt | nt | i | nt | nt
CCCCc1nc2cc(C(=O)N3CCCC(COC)C3)ccc2o1 (configuration not stated) | nt | 3.98µM | ? | 16.9µM | 3.98µM | nt
COc1ccccc1NC(CC(=O)c1ccccc1)C(=O)OCC(=O)c1ccc(F)cc1 (configuration not stated) | 5.6µM | i | 1.6µM | 1.7µM | i | i
Cc1nc(-c2cccc(NC(=O)c3ccc(-n4nccc4C)cc3)c2)cs1 | nt | i | i | 4.8µM | i | nt
COCC(=O)N1CCC[C@@]2(CCN(c3ccccn3)C2)C1 | i | nt | nt | nt | nt | i
CCC(=O)Nc1sc(C(=O)Nc2ccccc2OC)c(C)c1C(=O)OC | i | i | i | i | i | i
Cc1ccc(NC(=O)c2cc(-c3cccc(O)c3)on2)cc1C | i | i | ? | 9.5µM | i | i
Cc1cccc(N(C)C(=O)c2cc3cc4ccc(C)cc4nc3o2)c1 | 8.9µM | i | 21µM | 15µM | i | i
CC(C)(C)n1ncc2c(=O)n(Cc3c(F)ccc(Cl)c3Cl)cnc21 | nt | nt | nt | 13.5µM | nt | nt
O=C(N/N=C/c1ccc2c(c1)OCO2)c1ccn(Cc2ccc(Cl)cc2)n1 | nt | i | ? | ? | i | nt
Cc1ccccc1C(=O)OCc1cc(=O)n2nc(C(C)C)sc2n1 | nt | nt | nt | 17µM | nt | nt
Cc1cc(C)n2cc(CSc3nc4cc(Cl)ccc4o3)nc2n1 | i | i | i | i | i | i
CC(=O)c1cc2c(cc1NC(=O)c1ccc(C)cc1)OCCO2 | nt | i | i | 5.4µM | i | nt
COc1ccc(-c2csc(NC(=O)C3=NN(c4ccccc4)C(=O)CC3)n2)cc1 | i | i | i | 7.6µM | i | i
O=C(O)c1ccccc1Nc1ccc(OC(F)F)cc1 | i | i | i | 21.3µM | i | i
Cn1ncc([N+](=O)[O-])c1C(=O)Nc1ccc(-c2nc3ccccc3[nH]2)cc1 | ? | ? | ? | 21µM | ? | i
CCOC(=O)c1ccccc1NC(=O)N1CCN(Cc2cc(=O)n3nc(-c4ccccc4)sc3n2)CC1 | nt | nt | nt | i | nt | nt
Clc1ccc2c(N3CCC(CCC4CCN(c5ncnc6cc(Cl)ccc56)CC4)CC3)ncnc2c1 | i[9.22 µM] | nt | nt | nt | nt | i[7.66 µM]
COc1ccc(NC(=O)CSc2nc3c(c(=O)[nH]2)CCC3)cc1 | nt | nt | nt | i | nt | nt
COc1cc(-c2nc3ccc(N4CCN(C)CC4)cc3[nH]2)cc(OC)c1OC | 16µM | i | 7.3µM | 13µM | i | i
Cc1[nH][nH]c(=O)c1N=Nc1ccc(Cl)cc1 | i | i | i | i | i | i
COc1ccc(C(=O)N2CCC3(CCCN(C)C3)CC2)cc1 | i | nt | nt | nt | nt | i
SMILES | SMN2 splice enh | NPC1 prom act | ELG1 genotox | FLuc counter | Rab9 promoter act | KinaseGlo FLuc
O=C(CCc1ccccc1)OCC(=O)c1ccc([N+](=O)[O-])cc1 | i | i | i | i | i | i
COc1ccc(Cl)cc1NC(=O)C(=O)NCc1ccc(Cl)cc1 | i | nt | nt | i | nt | nt
CCOc1ccc(OCC)c(NC(=O)CCC(=O)N2CCOc3ccccc32)c1 | nt | nt | nt | i | nt | nt
Cc1cc(C)cc(NC(=O)CCS(=O)(=O)c2cccc3nsnc23)c1 | i | nt | nt | i | nt | nt
COc1cc(/C=N/Nc2ccc(C(=O)O)cc2)cc(OC)c1OC | nt | 1.6µM | 16µM | 11µM | 2µM | nt
COc1cccc(-n2c(SCc3ccccc3C)nc3c([nH]c4ccccc43)c2=O)c1 | nt | nt | nt | i | nt | nt
COc1ccc(N2C(=O)c3ccccc3NC2c2ccccc2O)cc1 (configuration not stated) | nt | 1.4µM | ? | i | 1.3µM | nt
COc1ccc(Oc2ccc(C(F)(F)F)cc2NC(=O)c2ccc(OC)cc2)cc1 | nt | i | i | i | i | nt
CCC(CC)C(=O)Nc1ccc(C(=O)OCc2cc(=O)n3nc(C4CC4)sc3n2)cc1 | nt | nt | nt | i | nt | nt
C[N+](C)(C)CC(=O)N/N=C\c1c(O)ccc2ccccc12 | i[9.22 µM] | nt | nt | nt | nt | i[7.66 µM]
COc1c(F)c(F)c(C(=O)O)c(Nc2ccc(C)cc2)c1F | i | i | i | i | i | i
CCc1ccc(NCc2nc3ccccc3c(=O)[nH]2)cc1 | 10µM | ? | 3.3µM | 11µM | 2.8µM | i
COc1ccc(-c2cc(=O)c3c(O)c(OC)c(OC)c(OC)c3o2)cc1 | i | nt | nt | nt | nt | i
C=CCc1ccc(OCCCOc2ccc(C(=O)O)cc2)c(OC)c1 | i | i | i | 11µM | i | i
CCCCN1CSC(=S)N(Cc2ccccc2)C1 | i[9.22 µM] | nt | nt | nt | nt | i[7.66 µM]
COc1ccc(-c2cnn3c(C)cc(C)nc23)cc1OC | nt | nt | nt | i | nt | nt
CC(C)(C)c1cc(C(=O)N/N=C/c2ccccn2)n[nH]1 | nt | i | i | ? | i | nt
C/C=C/C=C\C(=O)Nc1cccc(C2=NOC3(C2)C[C@H](C(N)=O)N(C(=O)CC#N)C3)c1 (some centres not stated) | nt | i | i | ? | i | nt
CCC(C)N(C(=O)CSc1nc(C)nc2ccccc12)C1CCS(=O)(=O)C1 (configuration not stated) | nt | i | i | i | i | nt
CC(=O)c1sc(NC(=O)C=C(C)C)nc1C | 20µM | i | 18µM | ? | i | i
N#C/C(=C(/O)COC(=O)c1ccccc1O)c1nc2ccccc2s1 | i | i | i | 21µM | i | i
O=C(COC(=O)Cc1ccsc1)Nc1ccc(Br)cc1 | nt | i | i | ? | i | nt
COc1ccc(-c2cc(C)no2)cc1S(=O)(=O)NC(C)C | nt | nt | nt | i | nt | nt
Cc1ccc(-c2nn(CCC(=O)O)cc2/C=C\C(=O)c2ccc(Br)cc2)cc1 | i | i | i | i | i | i
Fc1ccccc1-c1nc(-c2ccc(Br)o2)no1 | nt | 0.5µM | ? | 0.85µM | ? | nt
O=C(COC(=O)CNC(=O)c1ccccc1)Nc1ccc2c(c1)OCO2 | i | i | i | i | i | i
COc1ccc2cc(C(=O)NCc3ccco3)c(=O)oc2c1 | i | ? | 5.8µM | 6µM | ? | i
O=C(COc1ccccc1)NCCSc1ccccc1 | i | ? | 20.6µM | 26.9µM | i | i
Cc1nc2ccccc2c(=O)n1/N=C/c1c(O)ccc2ccccc12 | nt | i | i | i | i | i
Cc1ccc(S(=O)(=O)N(C)CC(=O)Nc2cc(C)ccn2)cc1 | nt | i | 10.3µM | ? | i | nt
